GPR151 activ: activators of human GPR151 | PathHunter beta-arrestin GPR151 cells, luminescence | activation, % at 11.2 µM | 650,000 compounds, 1% hits; in the data active = activation above about 4.9%;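 note: 0% = median of compound wells and 100% = cells with positive control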
TEAD-YAP block: TEAD-YAP interaction inhibition | 640,000 compounds, 1.4% hits | inhibition, % at 9.12 µM | HEK-TIYL cells, TEAD-Gal4/YAP UAS-luciferase luminescence | AID 1259422; in the data active = inhibition above about 32%;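 note: 0% = median of test compound wells and 100% = reference inhibitor wells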
MITF primary: human MITF inhibition, primary screen; O75030; AlphaScreen MITF homodimerization, bead proximity signal; inhibition, % at 2.6 µM; 650,000 compounds, 0.91% hits; in the data active = inhibition above about 50%;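 note: 0% = vehicle wells with protein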
Target sequence (O75030 whole entry, looked up): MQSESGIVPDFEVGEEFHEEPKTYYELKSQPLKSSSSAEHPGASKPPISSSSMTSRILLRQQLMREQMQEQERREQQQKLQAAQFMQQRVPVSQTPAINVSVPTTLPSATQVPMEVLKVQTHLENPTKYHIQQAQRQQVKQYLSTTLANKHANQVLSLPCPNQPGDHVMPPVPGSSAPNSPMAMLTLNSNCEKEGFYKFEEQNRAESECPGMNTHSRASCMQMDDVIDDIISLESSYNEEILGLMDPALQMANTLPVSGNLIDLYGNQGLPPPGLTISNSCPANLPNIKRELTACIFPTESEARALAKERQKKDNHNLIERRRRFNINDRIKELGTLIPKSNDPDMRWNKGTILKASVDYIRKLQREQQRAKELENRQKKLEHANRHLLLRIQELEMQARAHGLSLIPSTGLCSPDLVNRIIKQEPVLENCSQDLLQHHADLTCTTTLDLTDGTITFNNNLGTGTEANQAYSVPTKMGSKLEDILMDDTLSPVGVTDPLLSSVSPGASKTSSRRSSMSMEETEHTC
FBW7 act: activators of human E3 ligase FBW7; Q969H0; AlphaScreen FBW7–phospho-cyclin E peptide binding, activator screen; normalized activity (activation), % at 26.1 µM; 650,000 compounds, 0.13% hits; in the data active = normalized activity above about 1.9%;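 note: purified mutant Fbw7 with reduced substrate affinity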
GPR151 confirm: confirmation of human GPR151 activators; shares compounds with GPR151 activ; GPR151 PathHunter beta-arrestin cells, luminescence, 90 min; % of EA-reagent control over plate median; activation, % at 11.2 µM; 6,700 tested, under 10 active; AID 1508609;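 active = mean percent activation across replicates above the confirmation screen cutoff of 4.91%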
GPR119 ag: activates human GPR119 in a GPR151 counter-screen; shares compounds with GPR151 activ; GPR119 PathHunter beta-arrestin cells, luminescence, 90 min; 0 = compound-well median, 100 = enzyme-acceptor control; activation, % at 11.2 µM; 6,700 compounds, 0.3% hits;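 active = mean percent activation in the counterscreen above 29.09%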;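 note: counterscreen on off-target GPR119 to flag nonselective hits from the GPR151 activator screen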
Active calls of the source: *; nt = not tested or not shown; ! = not active in a repeat. In the library only some 3.5% were active in any assay of this set; here they are far more common.

SMILES	GPR151 activ	TEAD-YAP block	MITF primary	FBW7 act	GPR151 confirm	GPR119 ag
Cc1cccc(N2CN=c3s/c(=C4\C(=O)Nc5ccc(C)cc54)c(=O)n3C2)c1	-0.2	1.7	-1.4	-0.1	nt	nt
COc1ccc(Cl)cc1N(CC(=O)Nc1cccc(C(C)=O)c1)S(C)(=O)=O	5.8*	-0.2	7.0	-0.1	0.6	-1.5
COc1ccc(C2(O)CSC3=C(C#N)C(c4ccc(C)cc4)CC(=O)N32)cc1OC (centres undefined)	-1.0	-5.1	-4.9	0.0	nt	nt
CCc1ccc2oc(-c3cc(NC(=O)c4cccc(C)c4)ccc3O)nc2c1	0.6	-8.6	-1.8	-0.1	nt	nt
CCN=C1SC(CC(=O)Nc2cccc(OC)c2)C(=O)N1CC (centres undefined)	-0.6	-1.9	23.6	0.8	nt	nt
CC1CCCN(CCCNC(=O)c2ccc3c(c2)NC(=O)C(N2CCOCC2)S3)C1 (centres undefined)	6.2*	-2.3	-3.9	-0.2	0.2	-3.5
Cc1ccc(Cl)c2sc(NC(=O)CN3C(=O)CCC3=O)nc12	2.4	2.2	6.4	0.0	nt	nt
COC(=O)c1c(OCc2ccncc2)cc(=O)n2c1CCN(C(=O)c1ccccc1C)CC2	5.1*	-17.4	-19.1	-0.1	0.9	-2.1
CCCCn1c2ccccc2c2nc3cc(OC)c(OC)cc3nc21	-0.7	3.3	-5.2	1.7	nt	nt
CN1CCN(CC(=O)NCc2ccc(F)cc2)CC1	0.8	-4.9	21.4	-0.1	nt	nt
Cc1cc(-c2nc3cc(Cl)ccc3c(=O)o2)ccc1[N+](=O)[O-]	6.3*	-3.5	-4.0	0.1	-0.2	3.1
CCOC(=O)/C(C#N)=N/Nc1ccc2c(c1)OCCO2	-2.0	-24.3	0.0	-0.2	nt	nt
C/C=C/C(=O)N(CC)c1ccccc1C	6.1*!	-0.3	8.0	0.1	1.8	9.7
O=C(NCC1CCC2(CCN(Cc3ccc4cccnc4c3)CC2)O1)C1CCOCC1 (centres undefined)	-0.5	-0.6	3.3	-0.1	nt	nt
COc1ccc(CCNC(=O)c2cnc(Nc3ccc(N4CCOCC4)cc3)s2)cc1	2.6	-12.8	-1.4	0.2	nt	nt
O=C(CN1C(=O)c2ccccc2S1(=O)=O)NCc1ccco1	9.0*	-8.0	-8.3	-0.1	-0.4	15.7
COc1ccc(NC(=O)c2ccc(Br)s2)cc1OC	8.8*	-29.4	0.2	0.0	0.2	8.8
Cc1cccc(Nc2c([N+](=O)[O-])ccc3nonc23)c1	-1.2	2.9	-7.9	-0.1	nt	nt
Cc1sc2ncn(CC(=O)NCc3ccccn3)c(=O)c2c1C	5.1*	-5.5	-14.0	-0.1	-0.3	-10.7
CCn1c(O)c(C=NC2CCCC2)c(=O)[nH]c1=S	5.2*	3.0	-11.6	-0.2	-0.2	-0.2
CCCc1oc2ccc(NS(=O)(=O)c3ccc(F)cc3)cc2c1C(=O)OCC	0.8	8.8	-3.6	-0.1	nt	nt
COc1ccccc1Nc1ncnc2c1c(-c1ccccc1)cn2-c1ccccc1	6.8*	8.3	6.0	-0.1	0.7	10.9
O=C(Nc1ccc2c(c1)OCO2)c1cc(-c2ccccc2F)no1	5.2*	-26.4	12.0	0.0	0.4	5.3
COc1ccc2c(c1)CCc1c(C(=O)Nc3cccc(C(C)=O)c3)noc1-2	-0.4	-14.6	-2.2	-0.1	nt	nt
CC1=C(C(=O)O)N2C(=O)[C@@H](NC(=O)[C@H](N)c3ccccc3)[C@H]2SC1	2.7	4.6	6.0	-0.1	nt	nt
SMILES	GPR151 activ	TEAD-YAP block	MITF primary	FBW7 act	GPR151 confirm	GPR119 ag
CCOC(=O)c1c(N)sc(-c2ccccc2)c1Cc1ccccc1	0.6	-1.3	-6.6	-0.1	nt	nt
CCCCC[C@H](O)/C=C/[C@H]1C=CC(=O)[C@H]1C/C=C\CCCC(=O)O	5.8*	nt	1.7	nt	0.8	9.3
COC(=O)CN(c1ccc2c(c1)OCO2)S(=O)(=O)c1c(C)[nH]c(=O)[nH]c1=O	5.3*	9.3	-6.4	-0.1	1.3	2.0
CCCCC(=O)Nc1cccc(NC(=O)COc2ccc([N+](=O)[O-])cc2)c1	10.9*	1.3	9.2	-0.1	-0.5	7.2
COCCNc1ncc(-c2cc3ccccc3s2)cn1	-0.2	-65.2	16.7	0.5	nt	nt
O=C(c1ccc(F)cc1)N1CCN(Cc2ccc(Cl)cc2)CC1	-0.6	16.0	50.0	0.0	nt	nt
O=C1NC2(CCc3ccccc3C2)C(=O)N1CN1CCN(Cc2ccc3c(c2)OCO3)CC1 (centres undefined)	8.3*	8.6	5.2	-0.1	-0.4	-1.0
CC12CC(NC(=O)N1c1cccc(Br)c1)c1ccccc1O2 (centres undefined)	2.0	12.3	18.9	0.9	nt	nt
CCOC(=O)/C(C#N)=C\c1ccc(OCC)cc1	2.5	-2.5	-10.6	0.1	nt	nt
Cc1cc(C=C2C(=O)NC(=S)NC2=O)c(C)n1-c1ccc([N+](=O)[O-])cc1	6.1*	-14.1	1.4	-0.2	0.3	6.9
CC(C)c1ccc(N(C)S(=O)(=O)c2ccc3[nH]cc(C(=O)NCCN4CCOCC4)c(=O)c3c2)cc1	5.1*	-0.9	-18.4	-0.3	-1.0	0.2
CC(C)(S)C(N)C(=O)O (centres undefined)	5.1*!	-9.1	1.0	-0.1	0.3	-9.3
C=C(C)CNc1nncc(-c2ccccc2C)n1	6.2*	-4.5	-5.5	0.4	-0.1	1.1
NNC(=O)C(Cc1ccccc1)NC(=O)OCc1ccccc1 (centres undefined)	1.4	8.4	5.5	0.0	nt	nt
CC(C)(C)NS(=O)(=O)c1ccc(NC(=O)COc2ccc([N+](=O)[O-])cc2)cc1	0.8	-1.2	-5.7	-0.1	nt	nt
Cn1c(C(=O)N2CCN(c3ccc(F)cc3)CC2)cc2c(=O)n3ccccc3nc21	5.6*	1.3	-0.8	0.2	0.6	7.9
O=C(Nc1ccc(Oc2ccc(Cl)cc2)cc1)C1CCCN1C(=O)OCc1ccccc1 (centres undefined)	5.5*	5.0	10.7	0.0	-0.5	4.5
COc1ccc(CC(=O)Nc2cc(Cl)ccc2C(=O)O)cc1	5.6*	0.0	-7.3	0.0	-0.2	-7.0
COCCNCCCOc1ccc(C)cc1[N+](=O)[O-]	7.3*	-0.9	30.5	-0.1	-0.9	-8.8
Cc1ccc(Nc2cc(C)nc3nnnn23)cc1	0.0	-1.6	4.2	0.1	nt	nt
CCOC(=O)c1ccc(NC(=O)CN2C(=O)C3C4C=CC(C4)C3C2=O)cc1 (centres undefined)	-2.0	-8.3	25.2	0.0	nt	nt
COc1cc2c(N3C(=O)CCC3=O)c3c(=O)oc(C)cn3c2cc1OC	9.1*	6.2	-3.5	-0.2	-0.5	0.8
O=[N+]([O-])c1cc(Cl)c(O)c2ncccc12	-1.2	9.5	37.2	-0.2	nt	nt
COc1ccc(-c2noc(CN(C(=O)c3cccc(OC)c3)C(C)C)n2)cc1	-0.7	-21.0	-3.7	0.1	nt	nt
CC1C2NC(=S)NC1(C)Oc1ccccc12 (centres undefined)	7.4*	0.7	8.4	0.0	0.1	9.0

From PubChem BioAssay
